ssDAF-12 act – activates DAF-12 receptor from parasite S. stercoralis; HEK293 ssDAF-12/GRIP1 lit1-tk-luc reporter, luminescence; % of 3 µM dafachronic acid response; activation, % at 6.8 µM; 1% of 370,000 active; AID 652126;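 active = activation above the mean over all tested compounds plus 3 SD, cut at about 0.9% in these data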;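 note: 0% = DMSO-only wells and 100% = 3 µM delta7-dafachronic acid wells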
DAX1 inh-1 – DAX1 (NR0B1) inhibition, primary screen. HEK293T StAR-luciferase reporter, SF-1/DAX-1 repression relief. inhibition, % at 6.8 µM. 1.1% of 370,000 active. AID 652010;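 active = inhibition above the mean over all tested compounds plus 3 SD, cut at about 3.6% in these data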;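 note: 0% = DAX-1 cells with DMSO and 100% = cells lacking DAX-1 with DMSO; higher inhibition means more luminescence from relief of DAX-1 repression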
hcDAF-12 act – H. contortus DAF-12 activation, primary screen. HEK293 hcDAF-12 lit1-tk-luc reporter, luminescence; 0% DMSO, 100% Δ7-dafachronic acid. activation, % at 6.8 µM. 1.4% of 370,000 active. AID 652067;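 active = activation above the mean of all tested compounds plus 3 SD, cut at about 5.5% in these data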;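 note: 100% = response to 3 µM Δ7-dafachronic acid high control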
hgDAF12 agonist – activates the H. glycines DAF-12 receptor ligand-binding domain; 1.8% of 370,000 active; activation, % at 6.8 µM; AID 687014; HEK293 GAL4-hgDAF12 UAS-luciferase reporter, agonist luminescence; normalized to butyrate control;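 active = activation above a cutoff set at the mean of all screened compounds plus 3 SD, cut at about 10% in these data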;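 note: 0% = DMSO wells and 100% = sodium butyrate wells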
DAX1 inh-2 – inhibits human nuclear receptor DAX1; P51843; HEK293 Gal4-DAX1 luciferase reporter, luminescence; inhibition, % at 6.75 µM; 0.99% of 340,000 active; AID 504766;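 active = inhibition above the mean over all tested compounds plus 3 SD, cut at about 4.2% in these data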;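 note: 0% = DAX1-transfected cells with DMSO and 100% = empty-vector control cells with DMSO; inhibition shows as a rise in luminescence from relieved DAX1 repression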
Target sequence (P51843 207-470 limits assumed): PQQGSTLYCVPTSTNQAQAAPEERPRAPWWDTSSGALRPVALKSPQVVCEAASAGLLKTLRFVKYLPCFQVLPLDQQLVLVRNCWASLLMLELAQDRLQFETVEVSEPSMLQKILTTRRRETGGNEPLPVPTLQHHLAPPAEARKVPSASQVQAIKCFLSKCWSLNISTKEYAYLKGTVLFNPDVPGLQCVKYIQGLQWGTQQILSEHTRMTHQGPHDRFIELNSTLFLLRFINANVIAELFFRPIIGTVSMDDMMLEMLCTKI
SMARCA2 activ – activators of SMARCA2 function; MG213 cells, MMTV-luciferase reporter, dexamethasone, overnight; activation, % at 9.1 µM; 1% of 370,000 active; AID 652017; in the data active = activation above about 7.8%;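 note: 0% = vehicle wells and 100% = reference activator wells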
SMARCA2 conf – confirmation of SMARCA2 (BRM) function activators; 30% of 3,500 active; AID 652260; shares compounds with SMARCA2 activ; activation, % at 9.1 µM; MG213 cells, MMTV-luciferase with dexamethasone, luminescence, overnight; MG213 cells expressing E1A, Rb sequestered; DMSO wells 0%, reference activator 100%;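 active = activation above its plate's cutoff, the mean activation of tested wells plus 3 SD, cut at about 7.9% in these data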
GAL4-VP16 Luc – counter-screen for SMARCA2 activators: GAL4-VP16 luciferase reporter activation; shares compounds with SMARCA2 activ; HEK293 GAL4-VP16 pG5luc reporter, luciferase luminescence; scaled: DMSO wells 0%, SAHA wells 100%; activation, % at 9.1 µM; 41% of 3,500 active; AID 686939;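 active = activation above the solvent-only control well mean plus 3 SD, averaged across control plates, cut at about 5.2% in these data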
An asterisk follows results filed as active; . = no result given. A selection: hits, their analogues and other compounds. The true share with any hit is near 4.8%.

SMILES | ssDAF-12 act | DAX1 inh-1 | hcDAF-12 act | hgDAF12 agonist | DAX1 inh-2 | SMARCA2 activ | SMARCA2 conf | GAL4-VP16 Luc
COC(=O)c1sccc1N/N=C/c1ccc(OC)c(OC)c1OC | -1 | 2 | 1 | 10 | -1 | 4 | . | .
NC(=O)C1CCCN(C(=S)NCc2ccc3c(c2)OCO3)C1 (stereo unspecified) | -1 | 0 | -1 | 1 | 0 | 0 | . | .
Cc1ccc(NC(=O)OC(C)CNC(=O)Oc2cccc(C)c2)cc1 (stereo unspecified) | -1 | 2 | 0 | 7 | 2 | 11* | 8.0* | 5
COC(=O)C1=C(C)C(c2ccc(OC)cc2OC)NC(=O)N1 (stereo unspecified) | -1 | 0 | -2 | 0 | -1 | 0 | . | .
CCCNc1ncnc2nc[nH]c12 | -1 | 1 | 2 | 0 | -1 | -1 | . | .
CCCCCCOc1ccc(C(CC(=O)NC)C(=O)O)cc1 (stereo unspecified) | -1 | 1 | 0 | -1 | -2 | -2 | . | .
COc1ccc(-c2nnc(N(C)C(=O)C3CCOC3)s2)cc1 (stereo unspecified) | -1 | 0 | 0 | 6 | 1 | 6 | . | .
CCOc1ccccc1NS(=O)(=O)c1ccc2c(c1)n(C)c(=O)c(=O)n2C | 0 | 0 | 2 | -2 | -2 | 12* | 3 | 1
CCc1nnc2n1N=C(c1ccc(Cl)cc1Cl)CS2 | -1 | 0 | 0 | 0 | 0 | -2 | . | .
Cc1ccc(S(=O)(=O)N2CCCC(C(=O)NCc3ccco3)C2)cc1 (stereo unspecified) | -1 | 1 | -2 | -5 | . | 10* | 1 | 0
COc1ccc(C2=Nn3c(nnc3-c3cccnc3)SC2)cc1 | -2 | -1 | -2 | -2 | 0 | 9.7* | 4 | 2
COc1ccc(-c2nn3c(C4CCCCC4)nnc3s2)cc1OC | -2 | -1 | -4 | -1 | -2 | 12* | 7 | 4
COc1cccc(-c2nc3nc(C)cc(C)n3c2Nc2ccc3c(c2)OCCO3)c1 | 0 | 1 | 1 | 10 | . | 1 | . | .
COc1ccc(/C=N/NC(=O)c2ccn[nH]2)cc1COc1ccc(F)cc1 | -1 | 0 | 0 | 2 | -2 | 8.4* | 3 | 1
Nc1ccc(N=Nc2ccc(O)cc2)c(N)n1 | 0 | -2 | 0 | 1 | -2 | 0 | . | .
COc1cc(-c2ccc(NC(=O)c3ccc(C)cc3)c(OC)c2)ccc1NC(=O)c1ccc(C)cc1 | -1 | 0 | -1 | 3 | -1 | 1 | . | .
CCS(=O)(=O)c1ccc2c(c1)N(S(C)(=O)=O)CC(C(=O)NCCOC)O2 (stereo unspecified) | -1 | 1 | -1 | -1 | 0 | 12* | -1 | 1
CCOC(=O)C(=CNCC(=O)O)C(=O)OCC | -2 | 0 | 1 | 0 | -1 | 11* | -2 | 0
Cc1ccccc1-c1nnc(SCc2ccccc2)o1 | 0 | 0 | 3 | 3 | 4 | 13* | 7 | 5
Cc1cc(-c2ccco2)c(C#N)c2nc3ccccc3n12 | 0 | 1 | -1 | 0 | 0 | 12* | 41* | 6.5*
Cc1ccc(C(=O)N/N=C/c2ccc(-c3cccc(Cl)c3)o2)cn1 | 0 | 0 | 4 | 1 | 2 | -3 | . | .
CC(=O)Nc1sc(N/N=C/c2ccc(N(C)C)cc2)nc1-c1ccc(C)cc1 | -1 | 0 | 2 | 1 | . | -3 | . | .
O=C1c2ccccc2C(=O)c2c(NCCCN(CCO)CCO)cccc21 | 0 | 1 | 1 | 0 | . | 15* | 40* | 0
Cc1ccc(CSc2nnc(-c3ccc(NS(=O)(=O)c4ccccc4)cc3)o2)cc1 | 1.7* | 0 | -4 | -1 | 0 | 11* | -2 | -1
CCOC(=O)[C@H]1[C@H]2COc3cc(OC)ccc3[C@@H]2N2C(=O)CN(CCc3c[nH]c4ccccc34)C(=O)[C@@]12C | -1 | 0 | 4 | 2 | -1 | -1 | . | .

Screening data from PubChem.
